# Measured values as given in PubChem BioAssay (NCATS).
# Records with an inconclusive call do not appear. A call without a number means that no potency is given here. The source made the active and inactive calls. Calls come from the whole dose curve; as a rule, active = well fitted curve in the direction sought with a large enough effect; inconclusive = small, poorly fitted or top-dose-only effect, or another doubt; inactive = no such curve, though single readings can be large; an effect the other way counts as inactive or inconclusive.
# Columns and labels:
# [1] = system: Zika virus NS2B-NS3 protease; assay: Primary screen GU AMC qHTS for Zika virus inhibitors (AID 1347154); note: nearly all actives have a fitted effect of over 70% in size
# Method in brief: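 Unlinked Zika NS2B hydrophilic domain/NS3 protease domain noncovalent complex (25 nM final) in 10 mM Tris-HCl pH 8.0, 0.01% Tween 20, with AMC peptide substrate. Fluorescence (ex 340, em 450 nm) change over 15 min, room temperature; percent inhibition fitted to 4-parameter Hill equation.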
# [2] = qHTS to identify inhibitors of the type 1 interferon - major histocompatibility complex class I in skeletal muscle: primary screen against the NCATS Mechanism Interrogation Plate v5.0 (MIPE) Libary (AID 1347411); note: nearly all actives have a fitted effect of over 65% in size; note: potency is the fitted concentration of half-maximal effect
# Method in brief: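 IFN-beta-driven (4 ng/ml) HLA-B-HiBit expression in CRISPR-tagged C25cl48 myoblasts; compounds 11-pt, 1:3, max 46 uM, 24 hr exposure; lytic NanoLuc complementation luminescence.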
# [3] = system: Zika virus NS2B-NS3 protease (unlinked complex); assay: Primary screen GU Rhodamine qHTS for Zika virus inhibitors: Unlinked NS2B-NS3 protease assay (AID 1347159); note: nearly all actives have a fitted effect of over 60% in size; note: potency is the fitted concentration of half-maximal effect
# Method in brief: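 In dose–response format, inhibition of unlinked protease (25 nM) was measured with 1.5 microM bis-peptide Rhodamine110 substrate. Aprotinin served as the intraplate control.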
# [4] = system: Zika virus NS2B-NS3 protease (linked construct); assay: Primary screen NINDS Rhodamine qHTS for Zika virus inhibitors (AID 1347160); note: nearly all actives have a fitted effect of over 55% in size
# Method in brief: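 Each compound, titrated, sat 15 min with 25 nM linked protease before 1.5 microM Rhodamine110 substrate went in. Fluorescence gain over the next 15 min, in pH 8.0 Tris with Tween 20, gave Hill-fitted curves.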
# [5] = Confirmatory screen GU Rhodamine qHTS for Zika virus inhibitors qHTS (AID 1347157); note: nearly all actives have a fitted effect of over 70% in size
# Method in brief: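 Unlinked NS2B/NS3, 25 nM; Rhod110 peptide, 1.5 microM; compounds, up to 114 microM. Reaction run 15 min at RT in 10 mM Tris-HCl pH 8.0, 0.01% Tween 20; kinetic fluorescence change fitted with a 4-parameter Hill model.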
# [6] = Confirmatory screen NINDS Rhodamine qHTS for Zika virus inhibitors (AID 1347161);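 note: purified Zika NS2B-NS3 protease with linked NS2B cofactor domain and Rhodamine110 peptide substrate; series mostly up to about 110 µM; nearly all actives have a fitted effect of over 60% in size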
# Method in brief: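 Aprotinin served as in-plate control. Conditions: 25 nM linked NS2B-NS3, pH 8.0 Tris buffer, titrated compounds, 15 min preincubation and 15 min reaction with 1.5 microM Rhod110 substrate at room temperature.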
# [7] = Tertiary RLuc qRT-PCR qHTS assay for Zika virus inhibitors (AID 1347169); note: top concentration of the series differs between compounds; nearly all actives have a fitted effect of over 55% in size
# Method in brief: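 Orthogonal cell-based readout: luminescence measured 1-1.5 hrs after adding live-cell Renilla substrate to Vero cells that had been infected with ZIKV-RLuc (MOI 1-2) post-compound, incubated 48-72 hrs at 37 degrees C.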
compound,measurement,setting,value
COc1cc2c(cc1OC)CC(=O)N(CCCN(C)C[C@H]1Cc3cc(OC)c(OC)cc31)CC2,Potency,[1],inactive
same,Potency,[2],inactive
O=C(O)c1nc(=O)[nH]c(=O)[nH]1,Potency,[1],inactive
same,Potency,[2],inactive
Cc1csc(-c2nnc(Nc3ccc(Oc4ncccc4-c4ccnc(N)n4)cc3)c3ccccc23)c1,Potency,[3],inactive
same,Potency,[4],inactive
Cc1ccc2c(c1)C(=O)[C@]1(O)CCN(c3ccccc3)C1=N2,Potency,[5],inactive
same,Potency,[3],inactive
same,Potency,[6],inactive
same,Potency,[7],inactive
Cc1cc2nc3c(=O)[nH]c(=O)nc-3n(CC(O)C(O)C(O)CO)c2cc1C (configuration not stated),Potency,[1],inactive
same,Potency,[2],inactive
CN1CCN2c3ncccc3Cc3ccccc3C2C1 (configuration not stated),Potency,[1],inactive
same,Potency,[2],inactive
CN1CC(=O)NC1=NC(=O)Nc1cccc(Cl)c1,Potency,[1],inactive
same,Potency,[2],inactive
CN(C)c1ccc(-c2nc3ncc(Cl)c(N4CCN(CC(=O)Nc5nccs5)CC4)c3[nH]2)cc1,Potency,[3],17.8 µM (active)
Cc1ccc(S(=O)(=O)Nc2nc3ccccc3nc2Nc2ccc3nsnc3c2)cc1,Potency,[1],inactive
same,Potency,[2],inactive
CC[C@H](C=C[C@@H](C)[C@H]1CC[C@H]2[C@@H]3CC=C4C[C@@H](O)CC[C@]4(C)[C@@H]3CC[C@]12C)C(C)C,Potency,[1],inactive
same,Potency,[2],inactive
COc1cc2nccc(Oc3ccc(NC(=O)Nc4ccc(F)cc4F)c(F)c3)c2cc1OC,Potency,[1],inactive
same,Potency,[2],10.4 µM (active)
COc1ccc(-c2oc3c(CC=C(C)C)c(O)cc(O)c3c(=O)c2O)cc1,Potency,[1],inactive
same,Potency,[2],inactive
CC1=C(CC(=O)O)c2cc(F)ccc2C1=Cc1ccc(S(C)=O)cc1 (configuration not stated),Potency,[1],inactive
same,Potency,[2],inactive
CC(C)C[C@@H](N)[C@H](O)C(=O)N[C@H](C(=O)N[C@H](C(=O)N[C@@H](CC(=O)O)C(=O)O)C(C)C)C(C)C,Potency,[1],inactive
same,Potency,[2],inactive
NC[C@H]1O[C@H](O[C@@H]2[C@@H](O)[C@@H](O[C@H]3O[C@H](CO)[C@@H](O)[C@H](N)[C@@H]3O)[C@H](N)C[C@@H]2N)[C@H](O)[C@@H](O)[C@H]1O,Potency,[1],inactive
same,Potency,[2],inactive
O=C(O)CCC=CCC[C@@H]1[C@H](N2CCCCC2)[C@@H](O)C[C@@H]1OCc1ccc(-c2ccccc2)cc1,Potency,[1],inactive
same,Potency,[2],inactive
CCC(=O)NCC[C@@H]1CCc2ccc3c(c21)CCO3,Potency,[1],inactive
same,Potency,[2],inactive
COc1ccc2c(c1)c(C1=C(c3c[nH]c4ccccc34)C(=O)NC1=O)cn2CCCN(C)C,Potency,[1],inactive
same,Potency,[2],20.8 µM (active)
COc1cc2ncn(-c3cc(OCc4ccccc4S(C)(=O)=O)c(C#N)s3)c2cc1OC,Potency,[1],inactive
same,Potency,[2],inactive
Cc1cccc(-c2[nH]c(C(C)(C)C)nc2-c2ccc3c(c2)OCO3)n1,Potency,[1],inactive
same,Potency,[2],inactive
Nc1ccn([C@@H]2O[C@H](CO)[C@@H](O)[C@H]2O)c(=O)n1,Potency,[1],inactive
same,Potency,[2],inactive
Cc1ccc(C2=Nc3ccc(Cl)cc3OC2)cc1,Potency,[1],inactive
same,Potency,[2],inactive
CCCC1OC2C[C@@H]3[C@H]4CCC5=CC(=O)C=C[C@]5(C)[C@H]4C(O)C[C@]3(C)[C@]2(C(=O)CO)O1 (some centres not stated),Potency,[1],inactive
same,Potency,[2],inactive
NC1(C(=O)N[C@@H](CCO)c2ccc(Cl)cc2)CCN(c2ncnc3[nH]ccc23)CC1,Potency,[3],inactive
same,Potency,[4],inactive
Cc1cc(NC(=O)Nc2ccc(N(C)C)cc2)c2cc(F)cc(F)c2n1,Potency,[1],inactive
same,Potency,[2],inactive
O=C(NC[C@H](O)CO)c1ccncc1Nc1ccc(I)cc1F,Potency,[1],inactive
same,Potency,[2],inactive
C[C@@H]1CCO[C@H]2Cn3cc(C(=O)NCc4ccc(F)cc4F)c(=O)c(O)c3C(=O)N12,Potency,[3],inactive
same,Potency,[4],inactive
CNC(=O)[C@H](Cc1ccccc1)NC(=O)[C@H](CC(C)C)[C@H](CSc1cccs1)C(=O)NO,Potency,[1],inactive
same,Potency,[2],inactive
CNC(=O)c1ccc2c(C(=Nc3cccc(CN(C)C)c3)c3ccccc3)c(O)[nH]c2c1,Potency,[3],inactive
same,Potency,[4],inactive
CC[C@H](C)C(=O)O[C@H]1C[C@H](O)C=C2C=C[C@H](C)[C@H](CC[C@@H](O)C[C@@H](O)CC(=O)O)[C@H]21,Potency,[1],inactive
same,Potency,[2],inactive
N[C@@H](CC(=O)N1CCn2c(nnc2C(F)(F)F)C1)Cc1cc(F)c(F)cc1F,Potency,[1],inactive
same,Potency,[2],inactive
CC(NCCc1ccc(O)cc1)C(O)c1ccc(O)cc1 (configuration not stated),Potency,[1],inactive
same,Potency,[2],inactive
CCCCC(C)(C)[C@H](O)C=C[C@H]1[C@H](O)CC(=O)[C@H]1CC=CCCCC(=O)O,Potency,[1],inactive
same,Potency,[2],inactive
